Test results published in the supplement of paper PMC10849652.
About 8,800 targets were measured; listed, in parts, are those with a hit and a random draw of the rest. About 0.5% of all pairs of compound and target were hits. Values without a mark were called inactive.

Experiments:
Test in all cases: log2 fold change, soluble protein after heating vs DMSO (PISA); higher = thermal stabilisation; K562 lysate, 10 uM; active = over 0.2 and 3.5 SD of the protein, either way, in both replicates (recomputed)
alvocidib = compound: CN1CC[C@H](c2c(O)cc(O)c3c(=O)cc(-c4ccccc4Cl)oc23)[C@H](O)C1 [alvocidib]
Method in brief: (§1)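 Soluble protein was defined as the supernatant remaining after 21,000xg for 90 min, following pooling of heated aliquots and adjustment to 0.5% NP-40 at 4°C. Before that, crude K562 extract at 1 mg/mL protein in PBS pH 7.4 with 1 mM MgCl2 was treated with 10 μM compound for 30 min and heated for 3 min across 48°C-58°C. Quantification used TMTpro 16plex LC-MS/MS with channel sums equalised, and values are log-two fold changes in thermal stability relative to solvent controls from duplicates.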

Tubastatin A = compound: CN1CCc2c(c3ccccc3n2Cc2ccc(C(=O)NO)cc2)C1 [Tubastatin A]
Method in brief: as §1

[1] = compound: CNC(=O)C1=CC=CC=C1NC2=NC(=NC=C2Cl)NC3=C(C=C(C=C3)N4CCOCC4)OC
Method in brief: as §1

defactinib = compound: CNC(=O)c1ccc(Nc2ncc(C(F)(F)F)c(NCc3nccnc3N(C)S(C)(=O)=O)n2)cc1 [defactinib]
Method in brief: as §1

[2] = compound: CNc1nc(-c2ccc3c(N)n[nH]c3c2)cc(N2C[C@@H](C(=O)NC3CCCCC3)CC[C@H]2C)n1
Method in brief: as §1

encorafenib = compound: COC(=O)N[C@@H](C)CNc1nccc(-c2cn(C(C)C)nc2-c2cc(Cl)cc(NS(C)(=O)=O)c2F)n1 [encorafenib]
Method in brief: as §1

[3] = compound: COC(=O)[C@H](CCSC)NC(=O)C1=C(C=C(C=C1)NC[C@H](CS)N)C2=CC=CC=C2
Method in brief: as §1

alisertib = compound: COc1cc(Nc2ncc3c(n2)-c2ccc(Cl)cc2C(c2c(F)cccc2OC)=NC3)ccc1C(=O)O [alisertib]
Method in brief: as §1

[4] = compound: COc1cc2nc(-c3cc(F)ccc3O)nc(N[C@@H]3CNC[C@H]3C(C)(C)O)c2cc1OC
Method in brief: as §1

gefitinib = compound: COc1cc2ncnc(Nc3ccc(F)c(Cl)c3)c2cc1OCCCN1CCOCC1 [gefitinib]
Method in brief: as §1

lapatinib = compound: CS(=O)(=O)CCNCc1ccc(-c2ccc3ncnc(Nc4ccc(OCc5cccc(F)c5)c(Cl)c4)c3c2)o1 [lapatinib]
Method in brief: as §1

pictilisib = compound: CS(=O)(=O)N1CCN(Cc2cc3nc(-c4cccc5[nH]ncc45)nc(N4CCOCC4)c3s2)CC1 [pictilisib]
Method in brief: as §1

crizotinib = compound: C[C@@H](Oc1cc(-c2cnn(C3CCNCC3)c2)cnc1N)c1c(Cl)ccc(F)c1Cl [crizotinib]
Method in brief: as §1

[5] = compound: C[C@H](C1=CC=C(C=C1)C(=O)NC2=C3C=CNC3=NC=C2)N
Method in brief: as §1

duvelisib = compound: C[C@H](Nc1ncnc2nc[nH]c12)c1cc2cccc(Cl)c2c(=O)n1-c1ccccc1 [duvelisib]
Method in brief: as §1

gandotinib = compound: Cc1cc(Nc2cc(CN3CCOCC3)c3nc(C)c(Cc4ccc(Cl)cc4F)n3n2)n[nH]1 [gandotinib]
Method in brief: as §1

tozasertib = compound: Cc1cc(Nc2cc(N3CCN(C)CC3)nc(Sc3ccc(NC(=O)C4CC4)cc3)n2)n[nH]1 [tozasertib]
Method in brief: as §1

doramapimod = compound: Cc1ccc(-n2nc(C(C)(C)C)cc2NC(=O)Nc2ccc(OCCN3CCOCC3)c3ccccc23)cc1 [doramapimod]
Method in brief: as §1

bafetinib = compound: Cc1ccc(NC(=O)c2ccc(CN3CC[C@H](N(C)C)C3)c(C(F)(F)F)c2)cc1Nc1nccc(-c2cncnc2)n1 [bafetinib]
Method in brief: as §1

[6] = compound: Cc1cccc(CC(=O)N2CCc3c2ccc(-c2cn(C)c4ncnc(N)c24)c3F)n1
Method in brief: as §1

UniProt Q9UPN9, sequence (Q9UPN9 whole entry, looked up): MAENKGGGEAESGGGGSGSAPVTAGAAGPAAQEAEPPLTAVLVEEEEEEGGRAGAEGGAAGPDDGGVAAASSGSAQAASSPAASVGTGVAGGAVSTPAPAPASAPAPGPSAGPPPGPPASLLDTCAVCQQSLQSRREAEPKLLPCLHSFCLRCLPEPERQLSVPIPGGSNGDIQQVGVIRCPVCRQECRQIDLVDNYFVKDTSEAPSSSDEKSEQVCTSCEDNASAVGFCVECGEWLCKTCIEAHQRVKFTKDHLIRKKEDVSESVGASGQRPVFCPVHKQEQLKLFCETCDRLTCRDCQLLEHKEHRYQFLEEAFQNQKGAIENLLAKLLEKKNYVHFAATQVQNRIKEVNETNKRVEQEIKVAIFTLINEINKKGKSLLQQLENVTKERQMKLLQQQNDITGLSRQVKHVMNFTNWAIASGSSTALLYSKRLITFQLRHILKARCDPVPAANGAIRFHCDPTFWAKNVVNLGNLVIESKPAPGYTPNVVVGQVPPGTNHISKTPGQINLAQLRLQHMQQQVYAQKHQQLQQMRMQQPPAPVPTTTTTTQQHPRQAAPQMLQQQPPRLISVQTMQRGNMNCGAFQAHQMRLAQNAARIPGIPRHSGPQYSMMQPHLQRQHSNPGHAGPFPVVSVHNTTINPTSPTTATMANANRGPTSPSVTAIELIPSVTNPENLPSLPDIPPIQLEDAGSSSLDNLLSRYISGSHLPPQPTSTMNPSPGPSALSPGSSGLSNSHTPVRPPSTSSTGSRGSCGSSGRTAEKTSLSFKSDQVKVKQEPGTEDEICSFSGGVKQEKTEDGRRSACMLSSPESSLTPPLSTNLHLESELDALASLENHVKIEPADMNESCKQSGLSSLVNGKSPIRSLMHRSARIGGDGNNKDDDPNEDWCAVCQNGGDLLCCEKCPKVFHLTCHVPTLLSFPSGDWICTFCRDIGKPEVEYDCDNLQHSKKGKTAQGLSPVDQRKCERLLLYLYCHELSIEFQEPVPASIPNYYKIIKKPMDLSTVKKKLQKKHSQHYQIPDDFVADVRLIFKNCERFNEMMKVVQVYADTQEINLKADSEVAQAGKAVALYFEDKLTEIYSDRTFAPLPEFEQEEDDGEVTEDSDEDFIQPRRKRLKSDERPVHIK
UniProt Q9UGJ1, sequence (Q9UGJ1 whole entry, looked up): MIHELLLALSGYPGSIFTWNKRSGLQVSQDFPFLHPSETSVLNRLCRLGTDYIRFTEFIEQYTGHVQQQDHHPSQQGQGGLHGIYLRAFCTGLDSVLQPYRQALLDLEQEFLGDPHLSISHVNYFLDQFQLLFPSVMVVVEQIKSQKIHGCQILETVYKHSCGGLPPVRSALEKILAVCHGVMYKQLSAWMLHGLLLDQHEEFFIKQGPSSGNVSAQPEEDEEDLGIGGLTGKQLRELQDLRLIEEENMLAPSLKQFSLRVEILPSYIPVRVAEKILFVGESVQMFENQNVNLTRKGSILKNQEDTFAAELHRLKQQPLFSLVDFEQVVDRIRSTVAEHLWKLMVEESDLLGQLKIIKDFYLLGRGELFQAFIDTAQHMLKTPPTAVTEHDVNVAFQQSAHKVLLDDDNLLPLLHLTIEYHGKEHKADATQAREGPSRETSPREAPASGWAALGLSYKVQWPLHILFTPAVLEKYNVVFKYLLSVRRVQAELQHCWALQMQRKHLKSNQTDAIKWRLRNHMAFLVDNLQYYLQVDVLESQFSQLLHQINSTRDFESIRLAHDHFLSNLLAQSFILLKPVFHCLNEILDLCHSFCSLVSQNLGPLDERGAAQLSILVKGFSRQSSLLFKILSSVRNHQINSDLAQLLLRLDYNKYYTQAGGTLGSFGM
UniProt Q9BUF5, sequence (Q9BUF5 whole entry, looked up): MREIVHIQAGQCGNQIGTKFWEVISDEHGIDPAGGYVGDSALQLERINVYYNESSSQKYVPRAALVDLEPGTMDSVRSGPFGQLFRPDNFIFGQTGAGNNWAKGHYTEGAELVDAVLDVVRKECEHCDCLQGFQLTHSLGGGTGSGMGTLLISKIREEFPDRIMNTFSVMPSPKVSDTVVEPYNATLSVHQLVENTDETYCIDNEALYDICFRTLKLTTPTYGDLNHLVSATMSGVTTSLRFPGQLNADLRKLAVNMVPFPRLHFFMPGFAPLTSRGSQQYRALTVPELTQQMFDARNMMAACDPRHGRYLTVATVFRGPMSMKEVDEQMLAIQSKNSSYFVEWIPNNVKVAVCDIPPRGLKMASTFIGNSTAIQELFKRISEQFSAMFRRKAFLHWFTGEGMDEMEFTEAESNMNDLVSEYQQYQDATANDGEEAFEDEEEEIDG
UniProt Q07157, sequence (Q07157 whole entry, looked up): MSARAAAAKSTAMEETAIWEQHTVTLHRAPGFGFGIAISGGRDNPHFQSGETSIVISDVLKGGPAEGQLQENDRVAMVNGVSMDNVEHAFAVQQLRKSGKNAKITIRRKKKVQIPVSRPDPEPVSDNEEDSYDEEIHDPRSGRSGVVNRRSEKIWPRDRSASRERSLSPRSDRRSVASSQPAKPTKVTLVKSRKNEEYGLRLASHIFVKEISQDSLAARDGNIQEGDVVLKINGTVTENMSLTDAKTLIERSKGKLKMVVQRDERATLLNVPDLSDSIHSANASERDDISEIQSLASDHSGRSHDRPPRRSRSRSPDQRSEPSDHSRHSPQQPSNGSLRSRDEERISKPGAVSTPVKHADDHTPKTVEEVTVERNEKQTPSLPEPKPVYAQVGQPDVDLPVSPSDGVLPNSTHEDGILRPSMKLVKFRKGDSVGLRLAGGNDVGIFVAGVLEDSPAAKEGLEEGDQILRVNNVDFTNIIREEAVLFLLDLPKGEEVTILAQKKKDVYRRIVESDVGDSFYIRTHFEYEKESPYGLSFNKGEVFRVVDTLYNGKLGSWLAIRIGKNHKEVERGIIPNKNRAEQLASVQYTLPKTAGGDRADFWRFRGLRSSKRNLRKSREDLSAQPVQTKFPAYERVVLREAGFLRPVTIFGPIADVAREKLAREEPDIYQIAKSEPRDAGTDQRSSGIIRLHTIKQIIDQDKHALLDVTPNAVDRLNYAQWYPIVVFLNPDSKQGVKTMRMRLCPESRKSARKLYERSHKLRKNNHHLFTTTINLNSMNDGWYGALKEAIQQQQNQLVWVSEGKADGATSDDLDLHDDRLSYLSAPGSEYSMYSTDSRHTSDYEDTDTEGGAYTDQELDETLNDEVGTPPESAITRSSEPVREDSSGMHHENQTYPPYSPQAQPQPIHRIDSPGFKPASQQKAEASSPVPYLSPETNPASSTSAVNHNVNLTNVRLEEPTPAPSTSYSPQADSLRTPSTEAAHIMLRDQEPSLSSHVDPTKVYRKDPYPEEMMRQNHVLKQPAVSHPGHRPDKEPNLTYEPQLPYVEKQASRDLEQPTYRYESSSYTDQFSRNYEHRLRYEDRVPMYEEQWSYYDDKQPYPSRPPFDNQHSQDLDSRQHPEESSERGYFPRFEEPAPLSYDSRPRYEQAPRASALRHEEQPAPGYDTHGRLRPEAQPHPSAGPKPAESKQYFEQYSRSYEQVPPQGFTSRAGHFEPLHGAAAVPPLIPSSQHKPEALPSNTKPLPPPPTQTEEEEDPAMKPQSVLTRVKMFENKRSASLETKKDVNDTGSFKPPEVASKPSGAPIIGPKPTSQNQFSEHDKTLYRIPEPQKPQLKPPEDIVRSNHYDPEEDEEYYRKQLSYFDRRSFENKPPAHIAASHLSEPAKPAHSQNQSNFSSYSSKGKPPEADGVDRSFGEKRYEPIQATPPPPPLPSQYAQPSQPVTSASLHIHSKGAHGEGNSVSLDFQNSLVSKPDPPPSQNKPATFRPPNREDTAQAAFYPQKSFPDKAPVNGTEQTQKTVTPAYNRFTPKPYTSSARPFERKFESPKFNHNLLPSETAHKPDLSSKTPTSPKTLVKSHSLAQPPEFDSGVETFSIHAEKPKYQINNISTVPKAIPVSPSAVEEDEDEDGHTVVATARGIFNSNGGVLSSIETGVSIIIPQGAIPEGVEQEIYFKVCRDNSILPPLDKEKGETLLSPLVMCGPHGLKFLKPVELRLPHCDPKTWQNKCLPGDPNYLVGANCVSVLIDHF
UniProt Q13769, sequence (Q13769 whole entry, looked up): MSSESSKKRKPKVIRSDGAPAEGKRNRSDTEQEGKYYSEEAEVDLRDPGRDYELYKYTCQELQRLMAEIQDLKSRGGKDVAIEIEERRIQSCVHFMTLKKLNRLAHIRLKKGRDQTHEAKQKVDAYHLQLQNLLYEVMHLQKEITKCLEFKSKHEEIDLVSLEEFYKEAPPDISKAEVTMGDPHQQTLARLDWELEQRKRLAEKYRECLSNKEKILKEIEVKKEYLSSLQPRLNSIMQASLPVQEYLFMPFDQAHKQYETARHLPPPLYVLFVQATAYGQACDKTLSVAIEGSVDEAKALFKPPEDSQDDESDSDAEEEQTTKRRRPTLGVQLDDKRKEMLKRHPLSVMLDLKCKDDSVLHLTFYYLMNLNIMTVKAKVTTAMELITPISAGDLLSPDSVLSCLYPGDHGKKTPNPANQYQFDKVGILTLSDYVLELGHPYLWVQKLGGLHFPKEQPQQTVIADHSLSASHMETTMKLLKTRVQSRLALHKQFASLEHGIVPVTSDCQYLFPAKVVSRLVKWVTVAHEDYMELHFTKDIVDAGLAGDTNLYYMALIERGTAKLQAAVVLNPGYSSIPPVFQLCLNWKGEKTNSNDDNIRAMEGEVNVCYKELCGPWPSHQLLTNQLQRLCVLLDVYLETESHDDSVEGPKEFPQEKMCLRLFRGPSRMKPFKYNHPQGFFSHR

Row | Target | log2 fold change (alvocidib) | log2 fold change (Tubastatin A) | log2 fold change [1] | log2 fold change (defactinib) | log2 fold change [2] | log2 fold change (encorafenib) | log2 fold change [3] | log2 fold change (alisertib) | log2 fold change [4] | log2 fold change (gefitinib) | log2 fold change (lapatinib) | log2 fold change (pictilisib) | log2 fold change (crizotinib) | log2 fold change [5] | log2 fold change (duvelisib) | log2 fold change (gandotinib) | log2 fold change (tozasertib) | log2 fold change (doramapimod) | log2 fold change (bafetinib) | log2 fold change [6]
1 | TTK (UniProt P33981) | -0.004 | -0.141 | 0.616 (active) | 0.434 (active) | 0.101 | 0.004 | -0.02 | 0.078 | 0.103 | -0.102 | 0.061 | 0.142 | -0.008 | 0 | -0.031 | 0.058 | -0.054 | 0.143 | -0.068 | 0.024
2 | TUBA1B (UniProt P68363) | -0.027 | -0.056 | 0.019 | -0.03 | 0.003 | -0.004 | 0.085 | 0.026 | -0.004 | 0.013 | 0.004 | 0.001 | -0.039 | -0.015 | -0.011 | 0.022 | -0.011 | 0.023 | -0.025 | 0.002
3 | TTI2 (UniProt Q6NXR4) | -0.006 | -0.081 | 0.03 | 0.069 | 0.006 | 0.072 | 0.015 | 0.004 | 0.024 | -0.034 | -0.033 | -0.033 | -0.016 | -0.032 | -0.018 | -0.023 | 0.004 | -0.023 | -0.017 | 0.082
4 | TJP1 isoform 2 (UniProt Q07157) | -0.011 | 0.047 | -0.02 | -0.018 | 0.043 | -0.013 | 0.011 | -0.007 | 0.007 | -0.017 | -0.015 | -0.028 | 0.016 | -0.065 | -0.014 | 0.075 | -0.002 | 0.014 | -0.062 | 0.111
5 | TUBB6 (UniProt Q9BUF5) | 0.023 | -0.064 | 0.015 | 0.034 | 0.023 | 0.017 | 0.056 | 0.028 | 0.011 | -0.024 | -0.038 | -0.015 | -0.056 | 0.003 | 0.009 | -0.009 | -0.02 | -0.047 | -0.023 | -0.018
6 | TGFBRAP1 (UniProt Q8WUH2) | -0.026 | -0.153 | 0 | 0.005 | -0.012 | -0.015 | -0.174 | 0.011 | -0.025 | -0.025 | -0.029 | -0.021 | -0.034 | -0.001 | -0.03 | -0.138 | 0.052 | 0.028 | -0.056 | -0.007
7 | TTLL12 (UniProt Q14166) | 0.039 | -0.212 | -0.003 | 0.018 | -0.03 | -0.009 | 0.032 | 0 | 0.003 | 0.039 | -0.002 | -0.02 | -0.039 | 0.014 | 0.015 | -0.091 | 0.023 | 0.016 | -0.004 | 0.014
8 | TRAPPC10 (UniProt P48553) | -0.034 | -0.074 | 0.01 | -0.034 | 0.011 | 0.009 | -0.047 | 0.015 | -0.001 | -0.029 | 0 | 0 | -0.034 | -0.101 | -0.016 | 0.022 | -0.01 | -0.027 | -0.007 | 0.074
9 | TBL2 (UniProt Q9Y4P3) | 0.018 | -0.007 | 0.023 | 0.039 | -0.003 | 0.057 | -0.036 | 0.008 | 0.055 | -0.018 | -0.025 | -0.002 | -0.007 | -0.068 | 0.014 | -0.053 | 0.063 | 0.032 | -0.013 | 0.055
10 | THOC5 (UniProt Q13769) | -0.027 | -0.025 | -0.021 | -0.008 | -0.016 | 0.005 | 0.062 | 0.059 | 0.006 | -0.018 | -0.036 | -0.007 | -0.011 | -0.024 | -0.009 | -0.021 | -0.01 | 0.02 | -0.009 | 0.035
11 | TLE3 isoform 4 (UniProt Q04726) | 0.023 | 0.002 | -0.013 | 0.004 | 0.024 | 0.014 | -0.019 | -0.016 | 0.002 | -0.037 | -0.01 | 0.008 | 0.003 | 0.004 | -0.015 | 0 | -0.029 | -0.016 | 0.1 | -0.048
12 | TRIM11 (UniProt Q96F44) | -0.015 | -0.021 | 0.037 | 0.016 | -0.007 | 0.029 | 0.053 | -0.026 | -0.055 | 0.004 | 0.013 | -0.006 | -0.029 | -0.006 | -0.016 | -0.03 | -0.006 | 0.015 | 0.029 | -0.003
13 | TRIM33 isoform 2 (UniProt Q9UPN9) | -0.029 | -0.131 | 0.016 | -0.001 | -0.006 | 0.006 | 0.052 | -0.003 | 0.046 | 0.005 | -0.034 | 0.008 | -0.015 | -0.07 | -0.002 | -0.023 | 0.011 | 0.021 | -0.038 | 0.056
14 | TUBGCP4 (UniProt Q9UGJ1) | 0 | -0.081 | 0.007 | -0.023 | -0.025 | -0.049 | 0.047 | -0.007 | -0.018 | -0.043 | -0.022 | 0.011 | -0.012 | -0.007 | 0.03 | -0.125 | -0.022 | -0.041 | -0.076 | 0.019
15 | TRIM56 (UniProt Q9BRZ2) | -0.013 | -0.13 | 0.067 | 0.008 | -0.059 | 0.068 | -0.21 | 0.04 | 0.001 | -0.01 | 0.001 | -0.002 | -0.002 | 0.085 | 0.003 | -0.071 | 0 | 0.023 | -0.132 | 0.085
16 | TUBB1 (UniProt Q9H4B7) | 0.026 | -0.059 | 0.021 | 0.07 | -0.005 | -0.015 | 0.071 | -0.013 | -0.034 | -0.047 | -0.006 | -0.007 | -0.025 | 0.093 | -0.01 | -0.015 | -0.027 | -0.046 | 0.036 | -0.06
